{
  "source": "the supplement of paper PMC8728848",
  "test_in_all_cases": "glycan array binding signal (z-score within array); higher = stronger binding",
  "conditions_in_all_cases": "glycan notation: IUPAC condensed, linker removed",
  "key": {"Gal6S(b1-3)GlcNAc": {"biological_target": "Gal6S(b1-3)GlcNAc", "procedure,_shortened": "(§1)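 Glycan array data were curated from 3228 arrays in the Consortium for Functional Glycomics database and kept only where the protein sequence was available. Glycan names were converted to IUPAC-condensed notation, and columns mapping to the same glycan were averaged. The binding signal is a within-array Z-score, averaged across arrays of the same protein sequence at different concentrations or buffers and across linkers. Negative Z-scores can be read as non-binding.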"}, "Gal6S(b1-4)Glc6S": {"biological_target": "Gal6S(b1-4)Glc6S", "procedure,_shortened": "as §1"}, "[1]": {"biological_target": "GalNAc(a1-3)GalNAc(b1-3)Gal(a1-4)Gal(b1-4)Glc", "procedure,_shortened": "as §1"}, "GalNAc(b1-4)GlcNAc": {"biological_target": "GalNAc(b1-4)GlcNAc", "procedure,_shortened": "as §1"}, "[2]": {"biological_target": "GalNAc(b1-4)GlcNAc(b1-2)Man(a1-3)[GalNAc(b1-4)GlcNAc(b1-2)Man(a1-6)]Man(b1-4)GlcNAc(b1-4)GlcNAc", "procedure,_shortened": "as §1"}, "GalNAc3S(b1-4)GlcNAc3S": {"biological_target": "GalNAc3S(b1-4)GlcNAc3S", "procedure,_shortened": "as §1"}, "Glc(b1-4)Glc": {"biological_target": "Glc(b1-4)Glc", "procedure,_shortened": "as §1"}, "[3]": {"biological_target": "GlcNAc(b1-2)Man(a1-3)[GlcNAc(b1-4)][GlcNAc(b1-2)Man(a1-6)]Man(b1-4)GlcNAc(b1-4)GlcNAc", "procedure,_shortened": "as §1"}, "[4]": {"biological_target": "GlcNAc(b1-2)[GlcNAc(b1-6)]Man(a1-6)[GlcNAc(b1-4)][GlcNAc(b1-2)Man(a1-3)]Man(b1-4)GlcNAc(b1-4)GlcNAc", "procedure,_shortened": "as §1"}, "[5]": {"biological_target": "GlcNAc(b1-3)Gal(b1-4)GlcNAc(b1-3)Gal(b1-4)GlcNAc(b1-2)[GlcNAc(b1-3)Gal(b1-4)GlcNAc(b1-3)Gal(b1-4)GlcNAc(b1-6)]Man(a1-6)[GlcNAc(b1-3)Gal(b1-4)GlcNAc(b1-3)Gal(b1-4)GlcNAc(b1-2)Man(a1-3)]Man(b1-4)GlcNAc(b1-4)[Fuc(a1-6)]GlcNAc", "procedure,_shortened": "as §1"}, "[6]": {"biological_target": "GlcNAc(b1-3)Gal(b1-4)GlcNAc(b1-3)Gal(b1-4)GlcNAc(b1-3)GalNAc", "procedure,_shortened": "as §1"}, "GlcNAc(b1-6)GalNAc": {"biological_target": "GlcNAc(b1-6)GalNAc", "procedure,_shortened": "as §1"}, "Kdn(a2-3)Gal(b1-4)Glc": {"biological_target": "Kdn(a2-3)Gal(b1-4)Glc", "procedure,_shortened": "as §1"}, "[7]": {"biological_target": "Man(a1-2)Man(a1-3)[Man(a1-2)Man(a1-6)]Man(a1-6)[Man(a1-2)Man(a1-2)Man(a1-3)]Man(b1-4)GlcNAc(b1-4)GlcNAc", "procedure,_shortened": "as §1"}, "[8]": {"biological_target": "Man(a1-2)Man(a1-6)[Man(a1-3)]Man(a1-6)[Man(a1-2)Man(a1-2)Man(a1-3)]Man", "procedure,_shortened": "as §1"}, "[9]": {"biological_target": "Man(a1-3)[Man(a1-6)]Man(a1-6)[Man(a1-3)]Man", "procedure,_shortened": "as §1"}, "Man(a1-6)Man": {"biological_target": "Man(a1-6)Man", "procedure,_shortened": "as §1"}, "[10]": {"biological_target": "Neu5Ac(a2-3)Gal(b1-3)GlcNAc(b1-2)Man(a1-3)[Neu5Ac(a2-3)Gal(b1-3)GlcNAc(b1-2)Man(a1-6)]Man(b1-4)GlcNAc(b1-4)GlcNAc", "procedure,_shortened": "as §1"}, "[11]": {"biological_target": "Neu5Ac(a2-3)Gal(b1-3)GlcNAc6S", "procedure,_shortened": "as §1"}, "[12]": {"biological_target": "Neu5Ac(a2-3)Gal(b1-4)GlcNAc(b1-3)Gal(b1-3)GlcNAc", "procedure,_shortened": "as §1"}, "[13]": {"biological_target": "Neu5Ac(a2-3)Gal(b1-4)GlcNAc6S", "procedure,_shortened": "as §1"}, "[14]": {"biological_target": "Neu5Ac(a2-6)Gal(b1-4)GlcNAc(b1-2)Man(a1-3)Man(b1-4)GlcNAc(b1-4)GlcNAc", "procedure,_shortened": "as §1"}, "[15]": {"biological_target": "Neu5Ac(a2-6)Gal(b1-4)GlcNAc(b1-2)Man(a1-3)[Man(a1-6)]Man(b1-4)GlcNAc(b1-4)GlcNAc", "procedure,_shortened": "as §1"}, "[16]": {"biological_target": "Neu5Ac(a2-6)GlcNAc(b1-4)GlcNAc(b1-4)GlcNAc", "procedure,_shortened": "as §1"}, "[17]": {"biological_target": "Neu5Ac(a2-8)Neu5Ac(a2-3)Gal(b1-3)GalNAc(b1-4)[Neu5Ac(a2-8)Neu5Ac(a2-3)]Gal(b1-4)Glc", "procedure,_shortened": "as §1"}, "[18]": {"biological_target": "Neu5Ac(a2-8)Neu5Ac(a2-3)[Gal(b1-3)GalNAc(b1-4)]Gal(b1-4)Glc", "procedure,_shortened": "as §1"}, "[19]": {"biological_target": "Neu5Gc(a2-3)Gal(b1-4)[Fuc(a1-3)]GlcNAc", "procedure,_shortened": "as §1"}},
  "note": "Shown is part of a subset that was picked to be rich in the strongest signals.",
  "data": [
    {"binder": "AT1G77380(17) (Arabidopsis thaliana), Q39134 (protein) MVQNHQTVLAVDMPQTGGSKYLDDDGKNKRTGSVWTASAHIITAVIGSGVLSLAWATAQLGWLAGPVVMLLFSAVTYFTSSLLAACYRSGDPISGKRNYTYMDAVRSNLGGVKVTLCGIVQYLNIFGVAIGYTIASAISMMAIKRSNCFHKSGGKDPCHMNSNPYMIAFGLVQILFSQIPDFDQLWWLSILAAVMSFTYSSAGLALGIAQVVVNGKVKGSLTGISIGAVTETQKIWRTFQALGDIAFAYSYSIILIEIQDTVKSPPSEEKTMKKATLVSVSVTTMFYMLCGCMGYAAFGDLSPGNLLTGFGFYNPYWLLDIANAAIVIHLIGAYQVYCQPLFAFIEKQASIQFPDSEFIAKDIKIPIPGFKPLRLNVFRLIWRTVFVIITTVISMLLPFFNDVVGLLGALGFWPLTVYFPVEMYIAQKKIPRWSTRWVCLQVFSLGCLVVSIAAAAGSIAGVLLDLKSYKPFRSEY", "values": [
      {"measurement": "glycan array binding signal (z-score)", "setting": "Gal6S(b1-3)GlcNAc", "value": -0.519},
      {"measurement": "glycan array binding signal (z-score)", "setting": "Gal6S(b1-4)Glc6S", "value": -0.34},
      {"measurement": "glycan array binding signal (z-score)", "setting": "[1]", "value": -0.209},
      {"measurement": "glycan array binding signal (z-score)", "setting": "GalNAc(b1-4)GlcNAc", "value": 2.31},
      {"measurement": "glycan array binding signal (z-score)", "setting": "[2]", "value": 7.58},
      {"measurement": "glycan array binding signal (z-score)", "setting": "GalNAc3S(b1-4)GlcNAc3S", "value": -0.031},
      {"measurement": "glycan array binding signal (z-score)", "setting": "Glc(b1-4)Glc", "value": 0.66},
      {"measurement": "glycan array binding signal (z-score)", "setting": "[3]", "value": -0.289},
      {"measurement": "glycan array binding signal (z-score)", "setting": "[4]", "value": -0.522},
      {"measurement": "glycan array binding signal (z-score)", "setting": "[5]", "value": 0.854},
      {"measurement": "glycan array binding signal (z-score)", "setting": "[6]", "value": -0.766},
      {"measurement": "glycan array binding signal (z-score)", "setting": "GlcNAc(b1-6)GalNAc", "value": 2.85},
      {"measurement": "glycan array binding signal (z-score)", "setting": "Kdn(a2-3)Gal(b1-4)Glc", "value": 4.07},
      {"measurement": "glycan array binding signal (z-score)", "setting": "[7]", "value": 3.3},
      {"measurement": "glycan array binding signal (z-score)", "setting": "[8]", "value": -0.524},
      {"measurement": "glycan array binding signal (z-score)", "setting": "[9]", "value": -0.782},
      {"measurement": "glycan array binding signal (z-score)", "setting": "Man(a1-6)Man", "value": -0.696},
      {"measurement": "glycan array binding signal (z-score)", "setting": "[10]", "value": -0.809},
      {"measurement": "glycan array binding signal (z-score)", "setting": "[11]", "value": 0.954},
      {"measurement": "glycan array binding signal (z-score)", "setting": "[12]", "value": -1.04},
      {"measurement": "glycan array binding signal (z-score)", "setting": "[13]", "value": -0.786},
      {"measurement": "glycan array binding signal (z-score)", "setting": "[14]", "value": -0.792},
      {"measurement": "glycan array binding signal (z-score)", "setting": "[15]", "value": -0.896},
      {"measurement": "glycan array binding signal (z-score)", "setting": "[16]", "value": 0.349},
      {"measurement": "glycan array binding signal (z-score)", "setting": "[17]", "value": -0.862},
      {"measurement": "glycan array binding signal (z-score)", "setting": "[18]", "value": -0.73},
      {"measurement": "glycan array binding signal (z-score)", "setting": "[19]", "value": -0.363}
    ]}
  ]
}
